Experimental data as given in PubChem BioAssay AID504832 (National Center for Advancing Translational Sciences (NCATS), 2011).
The campaign covered roughly 310,000 compounds. About 18,000 (5.8%) were called active. Not shown: some 22% with an inconclusive outcome. Calls follow the shape of the dose curve; as a rule, active = well fitted inhibition curve with a large enough effect; inconclusive = small, poorly fitted or top-dose-only effect, or another doubt; inactive = no such curve, though single readings can be large or run the other way. Shown is part of a subset that was picked to be rich in actives. Where a call stands in place of a potency, no number is given.

Assay: Primary qHTS for delayed death inhibitors of the malarial parasite plastid, 48 hour incubation
Conditions: P. falciparum luciferase growth in erythrocytes; series mostly up to 28.7 µM
How it was run: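 Luminescence readout; reporter = integrated firefly luciferase in P. falciparum. RBC culture at 2% hematocrit, 0.1% parasitemia final, 37 C/5% CO2; decreased signal taken as growth inhibition.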
Potency is read from the fitted curve at half-maximal effect.

| SMILES | Potency | activity change, negative = inhibition |
| --- | --- | --- |
| CCOC(=O)C1=C(C)NC(=O)N(C(C)=O)C1c1ccc(Cl)cc1 (configuration not stated) | 5.22 µM (active) |  |
| COc1ccc(N(C(=O)c2cccnc2)S(=O)(=O)c2ccc(OC)c(OC)c2)cc1 | inactive |  |
| CC(=O)NC12CC3CC(C1)CC(C(=O)N1CCN(C(=O)c4ccco4)CC1)(C3)C2 | inactive |  |
| Cc1cc(NC(=O)c2cnn3cccnc23)n(-c2ccccc2)n1 | inactive |  |
| CCCN1CCn2c3c(c4cc(Br)ccc42)CCCC31 (configuration not stated) | 8.28 µM (active) |  |
| CC(C)(C)NC(=O)C(c1ccncc1)N(C(=O)CNC(=O)c1ccco1)c1ccc2c(c1)OCO2 (configuration not stated) | inactive |  |
| CC(=O)c1ccc(Oc2cc(C)nc(-n3nc(C)cc3C)n2)cc1 | 11.7 µM (active) |  |
| CN(C)CC(O)COc1ccc(C(C)(C)c2ccc(OCC(O)CN(C)C)cc2)cc1 (configuration not stated) | 5.86 µM (active) |  |
| CCN(CC)c1ccc(C(=O)NNC(=O)CCc2nc3ccccc3c(=O)[nH]2)cc1 | inactive |  |
| CC1CCN(S(=O)(=O)c2ccc3c(c2)n(C)c(=O)n3C)CC1 | inactive |  |
| Cc1ccc2nc(Nc3ccccc3O)nc(-c3ccccc3)c2c1 | 13.1 µM (active) |  |
| c1ccc(-c2cn3cccnc3n2)cc1 | inactive |  |
| O=C(N/C(=C\c1ccc(O)cc1)C(=O)N1CCCCC1)c1ccccc1 | inactive |  |
| CC(C)N(C(=O)COC(=O)c1ccccc1C(=O)N1CCN(c2ccc(F)cc2)CC1)C(C)C | inactive |  |
| COc1cccc(N(C(=O)CNC(=O)c2ccco2)C(C(=O)NC2CCCCC2)c2cccnc2)c1 (configuration not stated) | inactive |  |
| CCN1CCN(Cc2c(O)ccc3c(=O)c(-c4ccc(OC)c(OC)c4)c(C(F)(F)F)oc23)CC1 | 7.38 µM (active) |  |
| [2H]C(CCOS(N)(=O)=O)c1ccccc1 (configuration not stated) | inactive |  |
| CCC1CCCCN1C(=S)Nc1ccc(S(=O)(=O)Nc2ncccn2)cc1 (configuration not stated) | inactive |  |
| O=C(Nc1cccc(Cl)c1Cl)c1ccccc1NC(=O)C1CC=CCC1C(=O)O (configuration not stated) | inactive |  |
| O=C(OCC(=O)N1CCCC1=O)c1cc(S(=O)(=O)N2CCOCC2)ccc1Cl | inactive |  |
| CCN(CC)c1ccc2oc(=O)c(C)nc2c1 | 1.47 µM (active) |  |
| CC(C)C(c1nnnn1C(C)(C)C)N1CCN(Cc2cccnc2)CC1 (configuration not stated) | inactive |  |
| CCOC(=O)C1CCN(C(=O)c2oc3ccc(S(=O)(=O)N4CCCCCC4)cc3c2C)CC1 | 11.7 µM (active) |  |
| COc1ccc2cc(S(=O)(=O)Nc3ccccn3)ccc2c1 | inactive |  |
| Cc1nc2nc(SCC(=O)Nc3cccc(F)c3)[nH]c2cc1Br | inactive |  |
| CCOC(=O)C1=C(c2ccc(OC)cc2)C(=O)c2ccccc2C1=O | 2.94 µM (active) |  |

| SMILES | Potency | activity change, negative = inhibition |
| --- | --- | --- |
| CCOc1ccc(-c2noc(CCC(=O)NC3CCCC3)n2)cc1OC | inactive |  |
| CC1(C)c2[nH]c3ccccc3c2C[C@H]2C(=O)N(N)CC(=O)N21 | inactive |  |
| Cc1cc(C)n(CC(O)COc2ccc(C(C)(C)C)cc2)n1 (configuration not stated) | inactive |  |
| C=CCNC(=O)c1ccccc1SCc1c(C)noc1C | inactive |  |
| COc1cc(OC)cc(C(=O)Nc2nnc(SCC(=O)NCC3CCCO3)s2)c1 (configuration not stated) | inactive |  |
| CC(C)N(Cc1ccccc1)C(=O)COC(=O)c1ccccc1SCC(=O)N1CCCC1 | inactive |  |
| COc1ccc(C(=O)NNc2cc(C)nc(NNC(=O)c3ccc(OC)cc3)n2)cc1 | inactive |  |
| COc1ccc(OC)c(NC(=O)c2ccc3c(c2)C(=O)N(c2ccc(OC(C)=O)cc2)C3=O)c1 |  | 0.907% [at 0.00184 µM] (inactive) |
| COc1ccccc1N(C)S(=O)(=O)c1ccc(C(=O)NC2CCCCCC2)cc1 | inactive |  |
| COC(=O)c1sc(N2CCN(Cc3ccccc3)CC2)nc1N |  | -6.08% [at 0.00184 µM] (inactive) |
| CCCOc1ccc(N/C=C/C(=O)C(C)(C)C)cc1 | inactive |  |
| Cc1cc(C)c2c(=O)[nH]c(SCC(=O)Nc3ccc(Br)cc3)nc2n1 | inactive |  |
| COC(=O)COc1ccc(S(=O)(=O)N2CCOCC2)cc1 | inactive |  |
| CCc1ccc(-c2cc(C(=O)NN3CCN(C)CC3)c3ccccc3n2)cc1 | inactive |  |
| Cc1nc2ccccc2c(=O)n1Cc1ccc([N+](=O)[O-])cc1 | inactive |  |
| O=C(Nc1ccc2cn[nH]c2c1)c1ccc(S(=O)(=O)N2CCOCC2)cc1 | inactive |  |
| CCCCCNC(=O)C1c2ccccc2Oc2ccccc21 | inactive |  |
| C=CCn1c(SCc2ccccc2)nc2c1c(=O)[nH]c(=O)n2C | inactive |  |
| CC(=O)Nc1ccc(S(=O)(=O)N2CCN(S(=O)(=O)c3cccs3)CC2)cc1 | inactive |  |
| Cc1csc(NC(=O)C2CCN(S(=O)(=O)c3ccccc3)CC2)n1 | inactive |  |
| CCC(=C/c1sc2ccc3ccccc3c2[n+]1C)/C=C1\Sc2ccc3ccccc3c2N1C | 0.928 µM (active) |  |
| Cc1ccc(OCCC(=O)OCC(=O)N2c3ccccc3NC(=O)C2(C)C)cc1 | inactive |  |
| Cc1ccc(S(=O)(=O)CCC(=O)Nc2nnc(CC(C)C)s2)cc1 | inactive |  |
| COc1ccc(CNC(=O)C(NS(=O)(=O)c2cccc3nsnc23)C(C)C)cc1 (configuration not stated) | inactive |  |
| COc1ccc(C2=NN(C(=O)CCC(=O)O)C(c3cccs3)C2)cc1OC (configuration not stated) | inactive |  |
| COc1cc(CN2CCC(C(N)=O)CC2)ccc1OCc1ccccc1 | inactive |  |

| SMILES | Potency | activity change, negative = inhibition |
| --- | --- | --- |
| CCC/C(=N\O)c1c[nH]c2ccccc12 | inactive |  |
| Cc1cc(NC(=O)CCC(=O)N(Cc2ccccc2)C(C(=O)NC2CCCC2)c2ccc(C)o2)no1 (configuration not stated) | inactive |  |
| COCCN(C(=O)CSCc1ccc(C)cc1)c1c(N)n(CC(C)C)c(=O)[nH]c1=O | inactive |  |
| Cc1cc(Cl)c2oc(C(=O)N3CCC(O)(c4ccccc4)CC3)c(C)c2c1 | inactive |  |
| Cc1cc2c(cc1C)[n+](C)cn2CC(O)COCC1CC=CCC1 (configuration not stated) | 2.94 µM (active) |  |
| CCn1c(CC(=O)Nc2ccccc2C)nnc1SCC(=O)NC1=NCCS1 | inactive |  |
| O=C(CN1C(=O)NC2(CCCCC2)C1=O)N1CCN(C(=O)c2cccs2)CC1 | inactive |  |
| Cn1c2cc(B(O)O)sc2c2cnn(Cc3ccccc3F)c(=O)c21 | 10.4 µM (active) |  |
| CC(C)n1c(SCC(=O)Nc2ccccc2N2CCCCC2)nc2c1c(=O)n(C)c(=O)n2C | inactive |  |
| COc1ccc(NC(=O)CCNC(=O)Cn2ccc3ccccc3c2=O)c(OC)c1 | inactive |  |
| CC(=O)c1cccc(NC(=S)N2CCN(S(C)(=O)=O)CC2)c1 | inactive |  |
| CC(=O)Nc1ccc(NC(=O)CCCNC(=O)c2ccc(Cl)cc2)cc1 | inactive |  |
| CCCOc1ccc(Cc2c(O)nc(SC)[nH]c2=O)cc1C | inactive |  |
| COc1cc(Br)c(-c2sc(Nc3ccccc3)n[n+]2-c2ccccc2)cc1OC | inactive |  |
| COc1ccccc1NC(=O)C1=C(C)Nc2nc3ccccc3n2C1c1cccs1 (configuration not stated) | 13.1 µM (active) |  |
| NC(=O)CSC1=Nc2ccccc2C2=NC(CCC(=O)NCc3ccc(F)cc3)C(=O)N12 (configuration not stated) | inactive |  |
| Cc1ccc(CN(C)Cc2cc(=O)oc3cc(C)c(Cl)cc23)cc1 | inactive |  |
| O=C(NCCc1ccccc1)C1CCC(Cn2c(=O)c3ccccc3n(Cc3cccnc3)c2=O)CC1 (configuration not stated) | 11.7 µM (active) |  |
| COc1ccc(N2CCN(C(=O)CCNC(=O)c3ccc(Br)cc3)CC2)cc1 | inactive |  |
| CC1Cc2ccccc2N1S(=O)(=O)c1ccc(Cl)nc1 (configuration not stated) | inactive |  |
| CCOC(=O)C(Cc1ccccc1)NC(=O)CCC(=O)c1ccc(OC)cc1 (configuration not stated) | inactive |  |
| O=C(Nc1ccccc1C(=O)N1CCCCC1)c1ccco1 | inactive |  |
| Cc1cccc(-c2c(NC(=O)c3ccco3)oc3ccc(Cl)cc3c2=O)c1 | inactive |  |
| O=C(/C=C/c1ccccc1[N+](=O)[O-])OCC(=O)N1CCCC1 | inactive |  |
| CN(CC(=O)Nc1ccc(F)c(F)c1F)C(=O)C1CC(=O)N(C2CCCC2)C1 (configuration not stated) | inactive |  |
| Cc1ccc(O)c(NC(=S)NC(=O)COc2ccc(Br)cc2)c1 | inactive |  |

| SMILES | Potency | activity change, negative = inhibition |
| --- | --- | --- |
| O=Cc1c(Nc2ccccc2Cl)nc2ccccn2c1=O | inactive |  |
| CC(C)n1ncc2c(C(=O)Nc3ccc(CC#N)cc3)cc(C3CC3)nc21 | 14.7 µM (active) |  |
| NC(=O)c1cc(-c2cccnc2)nc2ccc(Br)cc12 | inactive |  |
| O=C(CN1C(=O)S/C(=C\c2ccccc2F)C1=O)NCCCn1ccnc1 | inactive |  |
| CC(=O)c1ccc(S(=O)(=O)N2CCN(C(=O)/C=C/c3ccc4ccccc4n3)CC2)cc1 | 11.7 µM (active) |  |
| CN(CC(=O)NCc1ccncc1)S(=O)(=O)c1ccc(Br)cc1 | inactive |  |
| CC(C)C(=O)N1CCN(c2nc(-c3ccccc3)c3c(c2C#N)CC(C)(C)OC3)CC1 | 13.1 µM (active) |  |
| Cc1ccc(S(=O)(=O)N(C)CC(=O)OCC(=O)Nc2ccccc2)cc1 | inactive |  |
| Cc1cc2oc(=O)cc(CN3CCN(Cc4ccccc4)CC3)c2cc1C | inactive |  |
| CCc1noc(C)c1C(=O)Oc1ccc(N(C)S(=O)(=O)c2ccc(C)c(C)c2)cc1 | inactive |  |
| COc1ccc(CNC(=O)c2ccc3oc(C(C)C)nc3c2)cc1 | inactive |  |
| Cc1ccccc1Nc1nc(-c2cccnc2)cs1 | inactive |  |
| COc1ccc(OC)c(NC(=O)c2cccc(S(=O)(=O)N3CCN(C(C)=O)CC3)c2)c1 | inactive |  |
| CC1CCCCN1C(=O)CCS(=O)(=O)Cc1ccccc1 (configuration not stated) | inactive |  |
| COc1ccccc1CN1CCN(C(=O)Cc2ccccc2)CC1 | inactive |  |
| CC(C)(C)c1cc[n+](-c2[nH]c(=O)sc2/C=N/N=C(\[O-])c2ccccc2)cc1 | inactive |  |
| CC(C)c1nnc(NC(=O)COC(=O)/C=C/c2ccc([N+](=O)[O-])cc2)s1 | inactive |  |
| CNC(=O)N1c2ccccc2C=Cc2ccccc21 | inactive |  |
| CCOc1ccc(OCC(=O)Nc2c3c(nn2C(C)(C)C)CS(=O)(=O)C3)cc1 | inactive |  |
| Cc1c(NC(=O)c2c([N+](=O)[O-])cnn2C)c(=O)n(-c2ccccc2)n1C | inactive |  |
| CCn1nccc1C(=O)Nc1ccc(S(=O)(=O)NC23CC4CC(CC(C4)C2)C3)cc1 | 6.57 µM (active) |  |
| Cc1ccc(CSCC2Nc3ccc(C(=O)N4CCN(c5ccc(F)cc5)CC4)cc3NC2=O)cc1 (configuration not stated) | inactive |  |
| CCNC(=O)c1cccc(NC(=O)C2CC(=O)N(CCc3ccccc3)C2)c1 (configuration not stated) | inactive |  |
| N#Cc1cccc(NC(=O)CN2CCCCCC2)c1 | inactive |  |
